# Measurements reported in PubChem BioAssay (Tox21).
# Records with an inconclusive call do not appear. The source holds several records for some structures; these can differ, active in one and inactive in another. Calls of active or inactive are those of the source. Unless noted, calls follow the shape of the full dose curve.
# Test: qHTS assay for small molecule agonists of the p53 signaling pathway (AID 651631); also: nearly all actives have a fitted effect of over 15% in size; also: potency is read from the fitted curve at half-maximal effect
# Settings: HCT-116 p53RE-bla reporter, beta-lactamase FRET ratio, 16 h; series mostly up to 73.3 µM; activation: at the top concentration
# Outline: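 Quantitative high-throughput format: 4,000 p53RE-bla HCT-116 cells/well, 5 h pre-incubation, 16 h compound exposure at 37 °C, 2 h room-temperature substrate step, fluorescence intensity measured.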
# % is scaled to controls: 0 for no effect and ±100 for the full control effect.
SMILES,Potency,activation
ClC=C(Cl)Cl,inactive,–
CC(c1ccc(O)cc1)(c1ccc(O)cc1)c1ccc(O)cc1,6.86 µM (active),–
C=CC(C)=O,–,-1.97% (inactive)
CC1CC(CC2CCC(N)C(C)C2)CCC1N (configuration not stated),–,5.88% [at 95.1 µM] (inactive)
CCN(C)N=O,–,10.4% (inactive)
II,–,-0.572% (inactive)
O=NN1CCNCC1,–,-3.83% [at 95.1 µM] (inactive)
CCCCNP(N)(N)=S,–,5.44% (inactive)
c1ccc(C2CC2)c(OCC2=NCCN2)c1,–,-3.78% (inactive)
CCOP(=S)(OCC)Oc1nc(Cl)c(Cl)cc1Cl,–,0.623% (inactive)
CCCCCCC#N,–,-3.42% (inactive)
Cn1sc(Cl)cc1=O,inactive,–
CCCCCCCCOC(=O)c1ccc(C(=O)OCCCCCCCC)c(C(=O)OCCCCCCCC)c1,–,2.48% [at 95.1 µM] (inactive)
O=NN1CCCCCC1,–,0.53% (inactive)
CCOc1nc(F)cc2nc(S(=O)(=O)Nc3c(Cl)cccc3Cl)nn12,–,-1.74% (inactive)
CCBr,–,-2.35% [at 95.1 µM] (inactive)
Brc1ccc(Oc2ccccc2)cc1,–,-1.67% (inactive)

SMILES,Potency,activation
Cc1ccc2ccccc2c1,–,-3.38% (inactive)
N#CCc1ccccc1,–,0.91% [at 95.1 µM] (inactive)
CC/C(=N\OC/C=C/Cl)C1=C(O)CC(C2CCOCC2)CC1=O (configuration not stated),–,-2.18% (inactive)
N#Cc1cc(I)c(O)c(I)c1,4.33 µM (active),–
COC(=O)C(Cl)C(=O)OC,–,-4.11% (inactive)
O=[N+]([O-])c1ccccc1CCl,–,-2.68% [at 95.1 µM] (inactive)
COc1cc(CC(C)N)cc2c1OCO2 (configuration not stated),–,-1.47% [at 95.1 µM] (inactive)
Nc1nc(=S)[nH][nH]1,–,1.59% (inactive)
Nc1nc(N)nc(N)n1,–,-1.55% [at 95.1 µM] (inactive)
COCC(C)N(C(=O)CCl)c1c(C)csc1C (configuration not stated),inactive,–
c1ccc(CN2CCNCC2)cc1,–,-2.24% [at 260 µM] (inactive)
CCCCCCCCCC(=O)O[C@H]1CC[C@H]2[C@@H]3CCC4=CC(=O)CC[C@@H]4[C@H]3CC[C@]12C,–,-3.33% (inactive)
C=CCC1([C@H](C)CCC)C(=O)NC(=O)NC1=O,–,-3.35% (inactive)
CCOP(=O)(OCC)SCCSCC,–,3.89% (inactive)
Cc1cc(=O)[nH]o1,–,-1.1% [at 95.1 µM] (inactive)
IC(I)=C(I)I,12.2 µM (active),–
CN1C(=O)NC(=O)C(C)(C2=CCCCC2)C1=O (configuration not stated),inactive,–

# Test: qHTS assay for small molecules that induce genotoxicity in human embryonic kidney cells expressing luciferase-tagged ATAD5 (AID 651632; active = well fitted activation curve with a large enough effect in the repeat runs; also: nearly all actives have a fitted effect of over 15% in size)
# Settings: HEK293T ATAD5-luciferase induction, 16 h; series mostly up to 83.3 µM; activation: at the top concentration
# Outline: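 Luminescence read-out: after 16 hr compound exposure at 37C, ATAD5-luciferase HEK293T cells received Amplite, 30 min RT, then CCD imaging. A rise in signal marks genotoxic stress.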
SMILES,Potency,activation
ClC=C(Cl)Cl,inactive,–
CC(c1ccc(O)cc1)(c1ccc(O)cc1)c1ccc(O)cc1,–,-6.21% (inactive)
C=CC(C)=O,–,0.41% (inactive)
CC1CC(CC2CCC(N)C(C)C2)CCC1N (configuration not stated),–,1.84% [at 95.3 µM] (inactive)
CCN(C)N=O,–,-0.966% (inactive)
II,–,-1.12% (inactive)
O=NN1CCNCC1,–,0.296% [at 95.3 µM] (inactive)
CCCCNP(N)(N)=S,–,2.95% (inactive)
c1ccc(C2CC2)c(OCC2=NCCN2)c1,–,-2.75% (inactive)
CCOP(=S)(OCC)Oc1nc(Cl)c(Cl)cc1Cl,inactive,–
CCCCCCC#N,–,2.81% (inactive)
Cn1sc(Cl)cc1=O,inactive,–
CCCCCCCCOC(=O)c1ccc(C(=O)OCCCCCCCC)c(C(=O)OCCCCCCCC)c1,–,2.5% [at 95.3 µM] (inactive)
O=NN1CCCCCC1,–,-2.9% (inactive)
CCOc1nc(F)cc2nc(S(=O)(=O)Nc3c(Cl)cccc3Cl)nn12,–,-6.72% (inactive)
CCBr,–,1.41% [at 95.3 µM] (inactive)
Brc1ccc(Oc2ccccc2)cc1,inactive,–

SMILES,Potency,activation
Cc1ccc2ccccc2c1,–,1.95% (inactive)
N#CCc1ccccc1,–,1.18% [at 95.3 µM] (inactive)
CC/C(=N\OC/C=C/Cl)C1=C(O)CC(C2CCOCC2)CC1=O (configuration not stated),–,-1.23% (inactive)
N#Cc1cc(I)c(O)c(I)c1,–,-10.2% (inactive)
COC(=O)C(Cl)C(=O)OC,–,0.34% (inactive)
O=[N+]([O-])c1ccccc1CCl,–,-2.04% [at 95.3 µM] (inactive)
COc1cc(CC(C)N)cc2c1OCO2 (configuration not stated),–,3.5% [at 95.3 µM] (inactive)
Nc1nc(=S)[nH][nH]1,–,-0.667% (inactive)
Nc1nc(N)nc(N)n1,–,0.777% [at 95.3 µM] (inactive)
COCC(C)N(C(=O)CCl)c1c(C)csc1C (configuration not stated),inactive,–
c1ccc(CN2CCNCC2)cc1,–,1.96% [at 260 µM] (inactive)
CCCCCCCCCC(=O)O[C@H]1CC[C@H]2[C@@H]3CCC4=CC(=O)CC[C@@H]4[C@H]3CC[C@]12C,–,4.95% (inactive)
C=CCC1([C@H](C)CCC)C(=O)NC(=O)NC1=O,–,3.08% (inactive)
CCOP(=O)(OCC)SCCSCC,–,0.546% (inactive)
Cc1cc(=O)[nH]o1,–,-0.355% [at 95.3 µM] (inactive)
IC(I)=C(I)I,–,-14.4% (inactive)
CN1C(=O)NC(=O)C(C)(C2=CCCCC2)C1=O (configuration not stated),inactive,–

# Test: qHTS assay for small molecule agonists of the p53 signaling pathway - cell viability (AID 651633); also: nearly all actives have a fitted effect of over 30% in size; also: potency is read from the fitted curve at half-maximal effect
# Settings: p53RE-bla HCT-116 viability, ATP luminescence, 16 h; series mostly up to 83.3 µM; activity change, negative = cytotoxicity: at the top concentration
# Outline: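 p53RE-bla cells were treated with compound for 16 hours at 37 C. Cytotoxicity was then measured as CellTiter-Glo luminescence after 30 min at room temperature.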
SMILES,Potency,"activity change, negative = cytotoxicity"
ClC=C(Cl)Cl,inactive,–
CC(c1ccc(O)cc1)(c1ccc(O)cc1)c1ccc(O)cc1,6.86 µM (active),–
C=CC(C)=O,–,-8.77% (inactive)
CC1CC(CC2CCC(N)C(C)C2)CCC1N (configuration not stated),–,-1.34% [at 95.3 µM] (inactive)
CCN(C)N=O,–,4.77% (inactive)
II,–,-6.46% (inactive)
O=NN1CCNCC1,–,22.3% [at 95.3 µM] (inactive)
CCCCNP(N)(N)=S,–,4.19% (inactive)
c1ccc(C2CC2)c(OCC2=NCCN2)c1,–,-13.9% (inactive)
CCOP(=S)(OCC)Oc1nc(Cl)c(Cl)cc1Cl,54.6 µM (active) and inactive,–
CCCCCCC#N,–,12.4% (inactive)
Cn1sc(Cl)cc1=O,inactive,–
CCCCCCCCOC(=O)c1ccc(C(=O)OCCCCCCCC)c(C(=O)OCCCCCCCC)c1,–,16.2% [at 95.3 µM] (inactive)
O=NN1CCCCCC1,–,15.8% (inactive)
CCOc1nc(F)cc2nc(S(=O)(=O)Nc3c(Cl)cccc3Cl)nn12,–,6.63% (inactive)
CCBr,–,14.9% [at 95.3 µM] (inactive)
Brc1ccc(Oc2ccccc2)cc1,inactive,–

SMILES,Potency,"activity change, negative = cytotoxicity"
Cc1ccc2ccccc2c1,–,15.2% (inactive)
N#CCc1ccccc1,–,9.6% [at 95.3 µM] (inactive)
CC/C(=N\OC/C=C/Cl)C1=C(O)CC(C2CCOCC2)CC1=O (configuration not stated),–,-7.65% (inactive)
N#Cc1cc(I)c(O)c(I)c1,34.4 µM (active),–
COC(=O)C(Cl)C(=O)OC,–,-16.5% (inactive)
O=[N+]([O-])c1ccccc1CCl,–,-14.9% [at 95.3 µM] (inactive)
COc1cc(CC(C)N)cc2c1OCO2 (configuration not stated),–,-5.58% [at 95.3 µM] (inactive)
Nc1nc(=S)[nH][nH]1,–,4.71% (inactive)
Nc1nc(N)nc(N)n1,–,22.9% [at 95.3 µM] (inactive)
COCC(C)N(C(=O)CCl)c1c(C)csc1C (configuration not stated),inactive,–
c1ccc(CN2CCNCC2)cc1,–,13% [at 260 µM] (inactive)
CCCCCCCCCC(=O)O[C@H]1CC[C@H]2[C@@H]3CCC4=CC(=O)CC[C@@H]4[C@H]3CC[C@]12C,–,-10.6% (inactive)
C=CCC1([C@H](C)CCC)C(=O)NC(=O)NC1=O,–,8.46% (inactive)
CCOP(=O)(OCC)SCCSCC,–,21.7% (inactive)
Cc1cc(=O)[nH]o1,–,11.4% [at 95.3 µM] (inactive)
IC(I)=C(I)I,48.6 µM (active),–
CN1C(=O)NC(=O)C(C)(C2=CCCCC2)C1=O (configuration not stated),inactive,–
